# Key:
# Experiment in all cases: PBM binding z-score (relative to random genomic background probes); higher = stronger binding; sequences stand for … in GC…GCGATTGACAGCGTAGAATGAAGG
# [1] = system: PPARg:RXRa DBDmut IVT, anti-RXR (DBD mutation: RXRa K156A/R161A, NR concentration 270 nM, RXRa partner concentration 90 nM)
# Procedure, shortened: (§1)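 Custom Agilent 4×180K protein-binding microarrays carried double-stranded probes, each with a 34-nt variable region. These regions held direct-repeat seeds, single-nucleotide variants, half-site ablations and random human genomic background sequences. Ligand-free nuclear receptor dimers were incubated on the arrays for 1 h, antibodies against each partner (one per run) detected binding, and scanned fluorescence was regression-normalized. Binding z-scores take the random background probes as reference.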
# [2] = system: PPARg:RXRa IVT, anti-PPARg (NR concentration 270 nM, RXRa partner concentration 90 nM)
# Procedure, shortened: as §1
# [3] = system: PPARg DBDmut:RXRa IVT, anti-PPARg (DBD mutation: PPARg1 K132A/R137A, NR concentration 270 nM, RXRa partner concentration 90 nM)
# Procedure, shortened: as §1
# [4] = system: PPARg DBDmut IVT, anti-PPARg (DBD mutation: PPARg1 K132A/R137A, NR concentration 270 nM)
# Procedure, shortened: as §1
# [5] = system: PPARg homodimer (NR concentration 180 nM)
# Procedure, shortened: as §1
# [6] = system: PXR:RXRa (NR concentration 270 nM, RXRa partner concentration 90 nM)
# Procedure, shortened: as §1
# [7] = system: PXR homodimer (NR concentration 270 nM)
# Procedure, shortened: as §1
# [8] = system: RARa:RXR (NR concentration 270 nM, RXRa partner concentration 90 nM)
# Procedure, shortened: as §1
# [9] = system: RARa homodimer (NR concentration 270 nM)
# Procedure, shortened: as §1
# [10] = system: RARb:RXRa (NR concentration 270 nM, RXRa partner concentration 90 nM)
# Procedure, shortened: as §1
Sequence,PBM binding z-score [1],PBM binding z-score [2],PBM binding z-score [3],PBM binding z-score [4],PBM binding z-score [5],PBM binding z-score [6],PBM binding z-score [7],PBM binding z-score [8],PBM binding z-score [9],PBM binding z-score [10]
ATCTCTAGGTACCAAGTTCAGTGAAAGAGAGGAC,0.464,0.878,1.07,0.989,0.548,1.42,1.37,0.711,0.57,1.28
CCTACTGGCCCATTCAGAGGTCATTGATCATATG,-0.184,0.996,-0.258,-0.298,2.98,4.67,2.7,4.14,1.58,2.81
CGAACGAGCGCATGAGTTGATAGCAAATGCCGAT,-0.785,-0.827,-0.939,-1.33,-2.16,-0.509,-0.275,-0.304,-0.678,-1.03
TCTATAAGTTGATTAGGGCAACCGAAACAGCGGA,2.11,1.45,0.91,0.949,0.532,0.227,0.561,0.489,0.661,1.13
ACAGACAGGTGAGTGAAGGTAACGCAGCTGGACG,0.361,1.04,-1.24,-0.822,-0.463,-0.245,-0.327,0.359,-0.195,0.702
TCATATAGGTAAAAGCTGAAAGTCGGTGTGGTAA,4.01,2.14,1.19,0.683,0.11,0.239,-0.198,0.257,0.519,0.0291
GGAACGACGGCAAAGTTGATAGCATCTGTCGACG,-0.332,-0.552,-0.0147,-1.18,-0.573,-0.362,-0.756,0.0195,-0.6,-0.341
TCATATAGGTAAATGCTGGGTGAAAGTCCGATCT,4.13,2.63,0.471,0.976,1.04,0.606,0.456,0.833,1.19,0.495
TGAATGAGGTTATCAGATCAGGGAACGTTGCAAA,1.59,2.2,0.55,-0.0543,1.69,0.942,-0.255,1.45,-0.892,1.44
AGAATGAGGTTATTGAGATCAGGGAATTGCGGTC,3.5,2.93,0.606,0.563,0.709,1.57,0.864,1.84,0.342,1.63
TTTATTAGTTGATTAGGGCAACCGAAACAGCGGA,1.46,2.1,1.84,1.94,1.68,0.473,0.839,0.832,2.38,1.24
TGAATGAGGTTAAAGATGAGGGAACGTGGCGTCG,2.54,2.8,0.619,0.196,0.933,1.49,0.214,2.17,0.368,2.1
AGAATGAGGTTATACGTAGATCAGGGAGGAAAGT,3.75,1.91,1.26,0.799,0.811,1.18,0.618,1.66,0.507,1.47
TAGCCTAGGTCATTCAGCGGCCAGTATAGAAAGC,1.69,2.65,0.127,-0.00854,2.11,1.94,-0.494,3.02,-0.474,3.92
AGTCAAAGTTCAGGACCAGGTAACGTAAAGCACG,-0.279,1.91,0.221,0.246,1.9,2.47,1.19,2.67,0.885,4.37
GCTGCTAGGTCAACTGATGGTCTGCTAAAGCTCG,4.88,4.03,0.365,-0.14,1.69,1.37,-0.53,2.39,0.112,4.1
GCAGACAGGTGGAACGCAGGTAACTCAGGGTGGC,-0.523,-0.717,-1.02,-1.2,-0.728,-0.719,-0.596,-0.428,-1.35,-0.55
AATCCAGGGTCACTAGGCCAGAGTAGGTACGAAT,3.69,5.76,1.17,1.11,2.8,3.49,0.164,4.74,0.405,4.36
TCTGCTAGGTCAGTTGGTCTGCTAACGAGCTGCC,2.62,2.53,0.337,-0.177,-0.432,-0.155,-1.02,0.136,-1.16,3.25
ATATGTAGGTTACATCCGGATCATTCAGGCTATG,7.7,7.49,3.14,2.67,1,0.73,0.559,1.04,0.899,1.05
ATCCCTAGGTAAGACTCAGTTCAGTGAAGAACGC,0.0897,-0.242,-0.265,0.674,0.578,1.06,1.32,0.256,0.532,0.244
CCTCGGAGGACAGGAGGTCAGAGCTGTCCGCTTT,0.39,0.452,-1.92,-2.09,1.28,1.81,-0.0765,2.05,-0.0884,2.82
GCATATAGGTAATCCAAGGTGAAAGTCCGATTGT,4.62,3.17,0.831,0.665,1.03,0.638,0.241,1.53,0.647,0.51
AGTCAAAGTTCACTAGGTAACGTTAGATTCAGCT,2.64,4.82,1.46,1.15,2.91,3.95,2.61,3.1,0.915,4.65

# From the supplement of paper PMC6555819
